Measurements published in the supplement of paper PMC10849652.
The full data set covers some 8,800 targets. This sample favours those with a hit. About 0.5% of all pairs of compound and target were hits.

Tests used:
Experiment in all cases: log2 fold change, soluble protein after heating vs DMSO (PISA); higher = thermal stabilisation; K562 lysate, 10 uM; active = over 0.2 and 3.5 SD of the protein, either way, in both replicates (recomputed)
[1] = compound: CC(=O)c1cnc2ccc(-c3cc(Cl)c(O)c(Cl)c3)nc2c1N[C@H]1CC[C@H](CN(C)C)CC1
Procedure, shortened: (§1)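 Dounce homogenisation of K562 pellets in PBS pH 7.4 with 1 mM MgCl2 produced a crude extract, used at 1 mg/mL protein. Exposure to 10 μM compound lasted 30 min, and aliquots were then heated for 3 min across 48°C-58°C, pooled and brought to 0.5% NP-40 at 4°C. The supernatant after 21,000xg for 90 min was quantified by TMTpro 16plex LC-MS/MS with channel sums equalised. Duplicate values are given as log-two fold change in thermal stability relative to solvent controls.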

ralimetinib = compound: CC(C)(C)Cn1c(N)nc2ccc(-c3[nH]c(C(C)(C)C)nc3-c3ccc(F)cc3)nc21 [ralimetinib]
Procedure, shortened: as §1

[2] = compound: CC(C)(O)CC(=O)NCCn1ccc2ncnc(Nc3ccc(Oc4cccc(C(F)(F)F)c4)c(Cl)c3)c21
Procedure, shortened: as §1

[3] = compound: CC(C)C1=C2N=C(C=C(N2N=C1)NCC3=CC=CC=C3)NCCCCCCN
Procedure, shortened: as §1

[4] = compound: CC1=C(C(CC(=O)N1)C2=CC=C(C=C2)C(F)(F)F)C(=O)NC3=C(C=C4C(=C3)C=NN4)F
Procedure, shortened: as §1

[5] = compound: CC1=C(C2=C(C=C1)C(=O)C3=CC=CC=C3N2CCCN)C
Procedure, shortened: as §1

[6] = compound: CC1=C(C=C(C=C1)NC(=O)C2=CC(=CC=C2)C(C)(C)C#N)NC3=CC4=C(C=C3)N=CN(C4=O)C
Procedure, shortened: as §1

[7] = compound: CC1=C(C=C(C=C1)NC(=O)C2=CC(=CC=C2)N(C)C)NC(=O)C3=CC=C(C=C3)O
Procedure, shortened: as §1

[8] = compound: CC1=CC=C(C=C1)SC2=C3C=C(SC3=CN=C2)C(=O)N
Procedure, shortened: as §1

ibrutinib = compound: C=CC(=O)N1CCC[C@@H](n2nc(-c3ccc(Oc4ccccc4)cc3)c3c(N)ncnc32)C1 [ibrutinib]
Procedure, shortened: as §1

Measured: log2 fold change

FAM76B (UniProt Q5HYJ3)
inactive: [1] -0.025 | ralimetinib -0.005 | [2] -0.01 | [3] -0.06 | [4] -0.012 | [5] -0.02 | [6] 0.023 | [7] -0.002 | [8] -0.011

FYN (UniProt P06241)
active: ibrutinib 0.79
inactive: [1] 0.046 | ralimetinib 0.09 | [2] -0.13 | [3] 0.003 | [5] -0.042 | [6] -0.069 | [7] 0.052 | [8] 0.021

DTL (UniProt Q9NZJ0)
inactive: ibrutinib 0.012 | ralimetinib 0.037 | [2] -0.024 | [3] -0.05 | [4] 0.041 | [5] -0.104 | [6] 0.071 | [7] -0.037

FLT4 (UniProt P35916)
Chain of UniProt P35916 (P35916 whole entry, looked up): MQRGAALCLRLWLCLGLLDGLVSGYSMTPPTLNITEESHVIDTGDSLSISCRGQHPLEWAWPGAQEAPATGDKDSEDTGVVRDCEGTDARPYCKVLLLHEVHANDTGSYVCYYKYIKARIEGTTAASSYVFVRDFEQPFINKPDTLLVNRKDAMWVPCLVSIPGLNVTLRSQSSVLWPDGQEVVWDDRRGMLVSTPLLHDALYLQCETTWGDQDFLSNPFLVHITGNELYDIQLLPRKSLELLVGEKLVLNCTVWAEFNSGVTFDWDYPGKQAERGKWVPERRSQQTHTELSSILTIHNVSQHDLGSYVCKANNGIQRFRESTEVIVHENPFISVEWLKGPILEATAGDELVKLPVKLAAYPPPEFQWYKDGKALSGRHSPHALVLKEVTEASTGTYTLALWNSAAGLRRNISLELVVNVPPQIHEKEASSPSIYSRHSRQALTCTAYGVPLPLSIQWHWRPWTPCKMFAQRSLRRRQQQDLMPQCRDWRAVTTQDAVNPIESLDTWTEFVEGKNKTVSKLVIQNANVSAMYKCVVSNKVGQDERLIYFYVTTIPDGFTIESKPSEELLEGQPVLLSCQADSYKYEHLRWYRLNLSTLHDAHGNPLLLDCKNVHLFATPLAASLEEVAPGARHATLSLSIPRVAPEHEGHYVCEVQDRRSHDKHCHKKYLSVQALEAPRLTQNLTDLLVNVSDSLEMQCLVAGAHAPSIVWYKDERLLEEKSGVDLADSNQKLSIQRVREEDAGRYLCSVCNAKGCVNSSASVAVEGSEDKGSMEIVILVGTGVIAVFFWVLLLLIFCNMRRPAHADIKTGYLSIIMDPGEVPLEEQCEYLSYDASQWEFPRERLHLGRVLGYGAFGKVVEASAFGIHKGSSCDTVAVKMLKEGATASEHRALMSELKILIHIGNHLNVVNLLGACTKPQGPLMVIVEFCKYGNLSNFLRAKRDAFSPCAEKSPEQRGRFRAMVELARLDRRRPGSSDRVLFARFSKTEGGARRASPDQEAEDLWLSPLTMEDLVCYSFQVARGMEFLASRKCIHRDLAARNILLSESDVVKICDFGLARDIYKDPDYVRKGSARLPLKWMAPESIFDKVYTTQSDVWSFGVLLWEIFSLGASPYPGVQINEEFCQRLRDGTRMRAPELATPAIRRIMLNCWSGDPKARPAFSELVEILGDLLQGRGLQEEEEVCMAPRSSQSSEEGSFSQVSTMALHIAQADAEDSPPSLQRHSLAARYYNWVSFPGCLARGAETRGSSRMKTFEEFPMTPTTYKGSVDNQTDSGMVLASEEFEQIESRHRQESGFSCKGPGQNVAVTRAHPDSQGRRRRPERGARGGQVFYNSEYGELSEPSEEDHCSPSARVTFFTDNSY
inactive: ibrutinib 0.062 | [1] 0.064 | ralimetinib 0.012 | [2] -0.005 | [3] -0.057 | [5] 0.038 | [7] -0.019 | [8] 0.005

EWSR1 (UniProt H7BY36)
inactive: ibrutinib -0.288 | ralimetinib -0.073 | [2] -0.052 | [5] -0.126 | [6] 0.071 | [7] 0.39

DST isoform 3 (UniProt Q03001)
inactive: ibrutinib 0.005 | [3] -0.01

FNDC3A (UniProt Q9Y2H6)
inactive: ralimetinib 0.118 | [2] -0.207 | [3] -0.093 | [4] 0.31 | [6] 0.027 | [7] 0.113

FBRSL1, A0A3B3IRR3
inactive: ibrutinib 0.072 | ralimetinib 0.027 | [2] 0.008 | [3] -0.075 | [4] -0.01 | [5] 0.183 | [7] 0.012
active: [6] -0.381

FAT2 (UniProt Q9NYQ8)
inactive: ibrutinib 0.01 | [1] 0.057 | ralimetinib -0.156 | [2] -0.123 | [3] -0.314 | [4] -0.019 | [6] 0.166 | [7] 0.038 | [8] -0.023

FTSJ1 isoform 2 (UniProt Q9UET6)
inactive: [1] 0.026 | [8] 0.001

DYNC1I2 isoform 2 (UniProt Q13409)
inactive: ibrutinib -0.101 | [1] -0.032 | ralimetinib -0.04 | [2] -0.032 | [3] -0.017 | [5] 0.083 | [6] -0.019 | [7] -0.047 | [8] 0.012

EPB41 isoform 4 (UniProt P11171)
inactive: [1] 0.048 | ralimetinib -0.056 | [2] -0.018 | [3] 0.148 | [4] -0.012 | [6] 0.042 | [7] -0.001 | [8] -0.004

GAPVD1 (UniProt Q14C86)
inactive: ibrutinib 0.086 | [1] 0.317 | [8] -0.666

GCA (UniProt P28676)
inactive: [1] -0.134 | [3] 0.191 | [4] 0.173 | [8] 0.123

ERG28 (UniProt Q9UKR5)
inactive: ibrutinib 0.064 | [1] -0.045 | [5] 0.059 | [8] -0.004

EXO5 (UniProt Q9H790)
inactive: ibrutinib 0.111 | ralimetinib 0.018 | [2] -0.126 | [3] -0.025 | [6] 0.217 | [7] -0.067

EPB41, A0A2R8Y783
inactive: ibrutinib 0.196 | [1] 0.093 | [5] 0.057 | [8] 0.034

FBXO45 (UniProt P0C2W1)
Chain of UniProt P0C2W1 (P0C2W1 whole entry, looked up): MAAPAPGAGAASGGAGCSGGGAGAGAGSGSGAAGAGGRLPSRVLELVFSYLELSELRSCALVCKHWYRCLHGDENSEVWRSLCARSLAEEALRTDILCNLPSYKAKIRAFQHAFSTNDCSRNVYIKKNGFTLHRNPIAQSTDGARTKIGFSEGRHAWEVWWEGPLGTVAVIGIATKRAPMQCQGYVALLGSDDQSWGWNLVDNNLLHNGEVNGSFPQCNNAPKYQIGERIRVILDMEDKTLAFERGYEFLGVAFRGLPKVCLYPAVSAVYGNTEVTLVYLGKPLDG
inactive: ibrutinib 0.207 | [1] 0.075 | ralimetinib 0.173 | [2] 0.045 | [3] 0.043 | [4] 0.015 | [6] 0.064 | [7] 0.018 | [8] 0.081

EID1 (UniProt Q9Y6B2)
Chain of UniProt Q9Y6B2 (Q9Y6B2 whole entry, looked up): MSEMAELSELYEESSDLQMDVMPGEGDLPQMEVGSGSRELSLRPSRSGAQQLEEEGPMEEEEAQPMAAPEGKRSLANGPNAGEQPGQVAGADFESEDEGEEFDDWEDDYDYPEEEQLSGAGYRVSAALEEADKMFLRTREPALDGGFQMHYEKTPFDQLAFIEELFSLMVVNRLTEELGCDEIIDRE
inactive: ralimetinib -0.06 | [2] -0.042 | [3] -0.173 | [4] 0.05 | [5] -0.116 | [7] -0.008

FOXL2 (UniProt P58012)
inactive: ibrutinib -0.074 | [1] -0.065 | ralimetinib 0.264 | [2] -0.095 | [3] 0.161 | [5] -0.023 | [7] 0.02 | [8] -0.035

EIF2AK3 (UniProt Q9NZJ5)
inactive: [1] 0.003 | ralimetinib 0.039 | [2] -0.191 | [3] 0.012 | [4] -0.052 | [5] 0.037 | [7] -0.061 | [8] -0.07

DYRK1A isoform 2 (UniProt Q13627)
inactive: ibrutinib -0.063 | ralimetinib 0.085 | [2] -0.241 | [3] 0.005 | [6] 0.004 | [7] -0.081

ELAVL4 (UniProt P26378)
inactive: [1] -0.04 | ralimetinib 0.065 | [2] 0.064 | [3] 0.026 | [4] -0.061 | [5] -0.01 | [6] -0.005 | [7] -0.026 | [8] 0.073

EIF2B5, A0A3B3ITK8
inactive: [1] 0.015 | [4] 0.037 | [8] -0.104

FAM53B (UniProt Q14153)
inactive: ibrutinib 0.037 | ralimetinib -0.299 | [2] -0.084 | [3] 0.037 | [4] 0.098 | [5] 0.161 | [6] -0.07 | [7] -0.263

FAT1 (UniProt Q14517)
inactive: [1] -0.109 | ralimetinib -0.034 | [2] -0.016 | [3] -0.05 | [6] 0.188 | [7] 0.024 | [8] -0.105

GABPB1 isoform 3 (UniProt Q06547)
inactive: ibrutinib 0.085 | [1] -0.027 | ralimetinib 0.043 | [2] -0.068 | [3] 0.121 | [5] 0.099 | [6] -0.051 | [7] -0.042 | [8] 0.03

FOXJ2 (UniProt Q9P0K8)
inactive: ibrutinib -0.045 | ralimetinib 0.02 | [2] -0.035 | [3] 0.091 | [4] 0.041 | [5] -0.129 | [7] 0.108

ESRRB isoform 1 (UniProt O95718)
Chain of UniProt O95718 (O95718 whole entry, looked up): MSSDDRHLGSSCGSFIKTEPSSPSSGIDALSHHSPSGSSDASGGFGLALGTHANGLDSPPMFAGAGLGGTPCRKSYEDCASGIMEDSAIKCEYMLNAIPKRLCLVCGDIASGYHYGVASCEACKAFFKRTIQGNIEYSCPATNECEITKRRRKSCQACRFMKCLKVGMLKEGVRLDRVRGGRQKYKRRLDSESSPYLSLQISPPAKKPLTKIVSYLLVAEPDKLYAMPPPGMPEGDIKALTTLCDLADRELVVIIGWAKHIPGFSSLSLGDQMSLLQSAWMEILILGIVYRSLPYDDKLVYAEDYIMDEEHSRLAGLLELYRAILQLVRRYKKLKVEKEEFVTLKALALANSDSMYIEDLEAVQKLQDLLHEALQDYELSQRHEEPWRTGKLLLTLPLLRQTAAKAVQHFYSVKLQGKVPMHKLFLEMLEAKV
inactive: ibrutinib -0.047 | ralimetinib 0.035 | [2] -0.087 | [3] -0.187 | [7] 0.053

EPN2 (UniProt I3L356)
inactive: ibrutinib 0.105 | [1] -0.021 | [4] 0.102 | [8] 0.097

GDE1 (UniProt Q9NZC3)
Chain of UniProt Q9NZC3 (Q9NZC3 whole entry, looked up): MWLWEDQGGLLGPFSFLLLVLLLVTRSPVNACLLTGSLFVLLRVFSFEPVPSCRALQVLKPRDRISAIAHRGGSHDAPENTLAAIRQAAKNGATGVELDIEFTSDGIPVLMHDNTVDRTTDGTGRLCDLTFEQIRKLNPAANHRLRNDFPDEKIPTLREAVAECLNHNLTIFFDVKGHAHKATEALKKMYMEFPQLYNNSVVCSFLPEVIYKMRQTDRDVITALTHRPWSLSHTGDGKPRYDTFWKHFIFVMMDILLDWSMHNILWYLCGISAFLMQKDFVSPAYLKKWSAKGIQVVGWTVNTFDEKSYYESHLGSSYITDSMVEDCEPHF
inactive: ibrutinib -0.047 | [1] -0.017 | ralimetinib 0.067 | [2] 0.026 | [3] 0.025 | [5] -0.038 | [6] -0.036 | [7] -0.122 | [8] -0.014

FMNL2 isoform 3 (UniProt Q96PY5)
Chain of UniProt Q96PY5 (Q96PY5 whole entry, looked up): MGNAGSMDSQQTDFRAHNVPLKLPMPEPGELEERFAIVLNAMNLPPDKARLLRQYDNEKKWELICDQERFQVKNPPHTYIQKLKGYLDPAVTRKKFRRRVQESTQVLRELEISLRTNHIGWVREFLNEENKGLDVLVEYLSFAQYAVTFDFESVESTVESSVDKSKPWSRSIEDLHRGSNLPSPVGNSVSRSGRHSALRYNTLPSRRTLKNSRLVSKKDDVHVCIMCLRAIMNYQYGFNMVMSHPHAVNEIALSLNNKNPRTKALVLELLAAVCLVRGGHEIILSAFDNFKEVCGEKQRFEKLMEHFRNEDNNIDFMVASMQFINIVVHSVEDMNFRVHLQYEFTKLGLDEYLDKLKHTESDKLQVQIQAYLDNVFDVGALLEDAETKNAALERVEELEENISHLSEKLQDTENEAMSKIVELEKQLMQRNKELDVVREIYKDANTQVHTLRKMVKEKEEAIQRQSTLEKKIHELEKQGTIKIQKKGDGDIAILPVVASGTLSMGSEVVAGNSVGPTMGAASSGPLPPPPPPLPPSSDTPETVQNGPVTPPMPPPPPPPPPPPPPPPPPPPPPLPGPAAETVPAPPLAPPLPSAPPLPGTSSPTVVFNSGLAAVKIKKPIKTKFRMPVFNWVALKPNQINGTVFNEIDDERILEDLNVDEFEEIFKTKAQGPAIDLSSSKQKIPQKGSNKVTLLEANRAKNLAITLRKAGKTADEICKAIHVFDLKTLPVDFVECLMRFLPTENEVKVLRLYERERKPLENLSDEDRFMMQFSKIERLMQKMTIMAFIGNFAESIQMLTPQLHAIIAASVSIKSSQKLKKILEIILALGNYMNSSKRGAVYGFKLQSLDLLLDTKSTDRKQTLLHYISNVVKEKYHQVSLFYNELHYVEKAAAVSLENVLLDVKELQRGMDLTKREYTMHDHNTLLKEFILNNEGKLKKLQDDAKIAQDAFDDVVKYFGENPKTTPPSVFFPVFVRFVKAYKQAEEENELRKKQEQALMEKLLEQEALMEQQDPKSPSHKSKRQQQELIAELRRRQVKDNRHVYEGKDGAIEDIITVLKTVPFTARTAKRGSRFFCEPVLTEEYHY
inactive: [1] -0.048 | ralimetinib -0.02 | [2] 0.185 | [3] 0.065 | [4] -0.056 | [5] 0.071 | [6] 0.116 | [7] 0.048 | [8] -0.003

GC isoform 3 (UniProt P02774)
Chain of UniProt P02774 (P02774 whole entry, looked up): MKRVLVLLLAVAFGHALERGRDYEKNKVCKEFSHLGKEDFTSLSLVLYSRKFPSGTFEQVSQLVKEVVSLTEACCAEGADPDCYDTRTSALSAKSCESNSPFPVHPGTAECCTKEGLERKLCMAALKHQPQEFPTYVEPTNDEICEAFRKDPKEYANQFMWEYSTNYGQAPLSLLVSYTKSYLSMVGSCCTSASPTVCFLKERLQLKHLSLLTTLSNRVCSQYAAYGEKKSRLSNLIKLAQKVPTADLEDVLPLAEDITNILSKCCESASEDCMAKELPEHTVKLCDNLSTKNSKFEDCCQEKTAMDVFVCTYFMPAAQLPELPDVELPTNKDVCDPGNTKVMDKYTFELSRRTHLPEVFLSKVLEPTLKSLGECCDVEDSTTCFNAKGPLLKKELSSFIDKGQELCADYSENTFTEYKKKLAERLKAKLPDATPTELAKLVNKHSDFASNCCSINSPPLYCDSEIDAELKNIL
inactive: ralimetinib 0.051 | [5] -0.148 | [6] -0.087 | [7] -0.101
active: [2] -0.559

EIF3I (UniProt Q5TFK1)
inactive: [1] 0.266 | [4] -0.661 | [8] -0.059

FAM111A (UniProt Q96PZ2)
Chain of UniProt Q96PZ2 (Q96PZ2 whole entry, looked up): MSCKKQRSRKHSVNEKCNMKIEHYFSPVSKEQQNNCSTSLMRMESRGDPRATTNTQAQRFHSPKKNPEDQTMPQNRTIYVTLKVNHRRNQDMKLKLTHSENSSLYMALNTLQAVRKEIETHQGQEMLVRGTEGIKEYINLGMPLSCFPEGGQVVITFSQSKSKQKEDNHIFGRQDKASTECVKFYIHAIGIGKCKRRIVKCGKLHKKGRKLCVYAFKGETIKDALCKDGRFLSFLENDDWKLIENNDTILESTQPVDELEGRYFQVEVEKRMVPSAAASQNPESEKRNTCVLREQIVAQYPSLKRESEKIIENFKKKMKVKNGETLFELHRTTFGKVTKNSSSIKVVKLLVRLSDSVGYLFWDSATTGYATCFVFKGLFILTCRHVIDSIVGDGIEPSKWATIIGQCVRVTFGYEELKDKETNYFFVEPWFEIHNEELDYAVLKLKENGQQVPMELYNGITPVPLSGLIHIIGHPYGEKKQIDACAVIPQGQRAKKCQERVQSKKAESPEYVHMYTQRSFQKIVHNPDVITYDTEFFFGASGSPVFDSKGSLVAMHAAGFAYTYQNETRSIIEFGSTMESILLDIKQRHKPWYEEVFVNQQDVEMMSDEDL
inactive: [1] 0.171 | ralimetinib 0.116 | [2] 0.083 | [3] 0.125 | [5] -0.106 | [6] -0.093 | [7] 0.022 | [8] -0.244

GART (UniProt C9JZG2)
inactive: ibrutinib -0.062 | [1] 0.037 | ralimetinib 0.069 | [2] -0.068 | [4] -0.114 | [6] 0.083 | [7] -0.052 | [8] 0.022

FAM204A (UniProt Q9H8W3)
Chain of UniProt Q9H8W3 (Q9H8W3 whole entry, looked up): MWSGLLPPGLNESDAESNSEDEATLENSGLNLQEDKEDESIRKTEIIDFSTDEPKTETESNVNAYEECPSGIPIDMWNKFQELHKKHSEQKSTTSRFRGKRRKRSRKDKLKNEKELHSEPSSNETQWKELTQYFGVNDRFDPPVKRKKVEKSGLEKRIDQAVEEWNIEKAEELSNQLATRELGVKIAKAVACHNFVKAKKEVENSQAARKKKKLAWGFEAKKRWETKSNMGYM
inactive: ralimetinib -0.12 | [2] 0.061 | [3] -0.117 | [6] 0.174 | [7] -0.002
